From PubChem BioAssay (Tox21)
Results filed as inconclusive are left out. Active and inactive are the calls of the source. The call rests on the fitted dose curve; in most records, active means well fitted curve in the direction sought with a large enough effect in the repeat runs; inconclusive means weak or mixed curves; inactive means no such curve, though single readings can be large; an effect the other way counts as inactive or inconclusive.

Experiments:
[1] = qHTS RealTime-Glo MT Cell Viability Assay in HEK293 cells - 0 hour (AID 1224880); further: top concentration of the series differs between compounds; nearly all actives have a fitted effect of over 45% in size
In short: (§1)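 qHTS format; HEK293 cells with NanoLuc/prosubstrate reagent, 37 C/5% CO2 for 5 h pre-dosing; compounds 23 nL in DMSO; luminescence at each time point reflects viable cells.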

[2] = A CellTox Green Cytotoxicity Assay to monitor cytotoxicity in HEK293 cells - 32 hour (AID 1224881); further: nearly all actives have a fitted effect of over 40% in size; further: potency means the concentration at half of the fitted maximal effect
In short: (§2)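 Each value comes from one timepoint of a single continuous run in which HEK293 cells with CellTox Green were exposed to compound for up to 40 h at 37 C, dye fluorescence rising with cell death.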

[3] = A CellTox Green Cytotoxicity Assay to monitor cytotoxicity in HepG2 cells - 0 hour (AID 1224882); further: nearly all actives have a fitted effect of over 35% in size
In short: (§3)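 Continuous culture of HepG2 cells with a membrane-impermeant DNA dye; rising fluorescence marks dead cells. Compound exposure lasted up to 40 h at 37 C, with reads every 8 h from 0 h.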

[4] = A CellTox Green Cytotoxicity Assay to monitor cytotoxicity in HepG2 cells - 32 hour (AID 1224883); further: nearly all actives have a fitted effect of over 50% in size; further: potency means the concentration at half of the fitted maximal effect
In short: as §3

[5] = A CellTox Green Cytotoxicity Assay to monitor cytotoxicity in HEK293 cells - 8 hour (AID 1224884); further: nearly all actives have a fitted effect of over 35% in size
In short: as §2

[6] = qHTS RealTime-Glo MT Cell Viability Assay in HepG2 cells - 16 hour (AID 1224885); further: nearly all actives have a fitted effect of over 50% in size
In short: (§4)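 Viability was tracked continuously by NanoLuc luminescence from prosubstrate reduced by living HepG2 cells, at successive time points over 40 h of compound exposure. Cells with reagent were preincubated 5 h at 37 °C before compound addition.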

[7] = qHTS RealTime-Glo MT Cell Viability Assay in HEK293 cells - 24 hour (AID 1224886); further: nearly all actives have a fitted effect of over 50% in size; further: potency means the concentration at half of the fitted maximal effect; on activity change, negative = cytotoxicity: top concentration of the series differs between compounds
In short: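 Viability tracked continuously by luminescence as live cells reduce a prosubstrate for NanoLuc; HEK293 cells preincubated 5 h, compound-treated at 37 C, and read at 0, 8, 16, 24, 32 and 40 h.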

[8] = qHTS RealTime-Glo MT Cell Viability Assay in HEK293 cells - 8 hour (AID 1224887); further: top concentration of the series differs between compounds; nearly all actives have a fitted effect of over 50% in size
In short: as §1

[9] = A CellTox Green Cytotoxicity Assay to monitor cytotoxicity in HEK293 cells - 16 hour (AID 1224888); further: nearly all actives have a fitted effect of over 35% in size
In short: as §2

[10] = qHTS RealTime-Glo MT Cell Viability Assay in HepG2 cells - 0 hour (AID 1224889); further: nearly all actives have a fitted effect of over 50% in size
In short: as §4
On the % scale 0 is the no-effect control and ±100 the full control effect.

CC(O)Cn1cnc2c1c(=O)n(C)c(=O)n2C (stereo not drawn)
inactive: Potency [1] | Potency [2] | Potency [3] | Potency [4] | Potency [5] | Potency [6] | Potency [7] | Potency [8] | Potency [9] | Potency [10]

O=C(NC(Cc1cc(=O)[nH]c2ccccc12)C(=O)O)c1ccc(Cl)cc1 (stereo not drawn)
inactive: Potency [1] | Potency [2] | Potency [3] | Potency [4] | Potency [5] | Potency [6] | Potency [7] | Potency [8] | Potency [9] | Potency [10]

CCOC(=O)C(C)O (stereo not drawn)
inactive: Potency [1] | Potency [2] | Potency [3] | Potency [4] | Potency [5] | Potency [6] | Potency [7] | Potency [8] | Potency [9] | Potency [10]

O=C(O)c1ccc(O)cc1O
inactive: Potency [1] | Potency [2] | Potency [3] | Potency [4] | Potency [5] | Potency [6] | Potency [7] | Potency [8] | Potency [9] | Potency [10]

CC(C)c1ccc(C(=O)N=C(N)N)cc1S(C)(=O)=O
inactive: Potency [1] | Potency [2] | Potency [3] | Potency [4] | Potency [5] | Potency [6] | Potency [7] | Potency [8] | Potency [9] | Potency [10]

Nc1ccc(F)cc1
inactive: Potency [1] | Potency [2] | Potency [3] | Potency [4] | Potency [5] | Potency [6] | Potency [7] | Potency [8] | Potency [10]

O=C(O)CCCc1c[nH]c2ccccc12
inactive: Potency [1] | Potency [2] | Potency [3] | Potency [5] | Potency [6] | Potency [7] | Potency [8] | Potency [9] | Potency [10]
active: Potency [4] 15.5 µM

CCC(C)(C)C(=O)O
inactive: Potency [1] | Potency [2] | Potency [3] | Potency [4] | Potency [5] | Potency [6] | Potency [7] | Potency [8] | Potency [9] | Potency [10]

CC(C)C1CCC(C(=O)N[C@H](Cc2ccccc2)C(=O)O)CC1 (stereo partly drawn)
inactive: Potency [1] | Potency [2] | Potency [3] | Potency [4] | Potency [5] | Potency [6] | Potency [7] | Potency [8] | Potency [9] | Potency [10]

O=C(/C=C/c1ccc([N+](=O)[O-])cc1)c1ccccc1
active: Potency [2] 17.4 µM | Potency [4] 21.9 µM | Potency [7] 31 µM
inactive: Potency [1] | Potency [3] | Potency [5] | Potency [6] | Potency [9] | Potency [10]

CC[C@H]1OC(=O)[C@H](C)[C@@H](O[C@H]2C[C@@](C)(OC)[C@@H](O)[C@H](C)O2)[C@H](C)[C@@H](O[C@@H]2O[C@H](C)C[C@H](N(C)C)[C@H]2O)[C@](C)(O)C[C@@H](C)/C(=N\OCOCCOC)[C@H](C)[C@@H](O)[C@]1(C)O
inactive: Potency [1] | Potency [2] | Potency [3] | Potency [4] | Potency [5] | Potency [6] | Potency [7] | Potency [9] | Potency [10]

CCCCCCCCCCCCCCN(C)C
inactive: activity change, negative = cytotoxicity [1] 0% [at 15.8 µM] | cytotoxicity increase [2] -32.2% [at 15.8 µM] | cytotoxicity [3] -1.15% [at 15.8 µM] | cytotoxicity increase [4] -7.28% [at 15.8 µM] | cytotoxicity increase [5] -28% [at 15.8 µM] | activity change, negative = cytotoxic [6] -0.238% [at 15.8 µM] | activity change [9] -30.9% [at 15.8 µM, stronger effect = higher value] | activity change, negative = cytotoxicity [10] -19.6% [at 15.8 µM]

CC(=O)OCCC(C)CC(C)(C)C (stereo not drawn)
inactive: Potency [1] | Potency [2] | Potency [3] | Potency [4] | Potency [5] | Potency [6] | Potency [7] | Potency [9] | Potency [10]

C1=CCC2CC=CC2C1 (stereo not drawn)
inactive: Potency [1] | Potency [2] | Potency [3] | Potency [4] | Potency [5] | Potency [7] | Potency [8] | Potency [9]

COc1cc(NCc2ccc3nc(N)nc(N)c3c2C)cc(OC)c1OC
inactive: Potency [1] | Potency [2] | Potency [3] | Potency [4] | Potency [5] | Potency [6] | Potency [9] | Potency [10]

Cc1cc(CCCOc2c(C)cc(-c3noc(C(F)(F)F)n3)cc2C)on1
inactive: Potency [1] | Potency [2] | Potency [3] | Potency [4] | Potency [5] | Potency [6] | Potency [9] | Potency [10]

CC(C)(C)CCCCCCOC(=O)c1ccccc1C(=O)OCCCCCCC(C)(C)C
inactive: Potency [1] | Potency [2] | Potency [3] | Potency [4] | Potency [5] | Potency [6] | Potency [7] | Potency [9] | Potency [10]

C=CCOC(=O)COCCC(C)C
inactive: Potency [1] | Potency [2] | Potency [3] | Potency [4] | Potency [5] | Potency [7] | Potency [8] | Potency [9]

CCCc1nc2c(C)cc(-c3nc4ccccc4n3C)cc2n1Cc1ccc(-c2ccccc2C(=O)O)cc1
inactive: Potency [1] | Potency [2] | Potency [3] | Potency [4] | Potency [5] | Potency [6] | Potency [9]

CCCCCC
inactive: Potency [1] | Potency [2] | Potency [3] | Potency [4] | Potency [5] | Potency [7] | Potency [8] | Potency [9]

CC[C@H]1OC(=O)[C@H](C)[C@@H](O[C@H]2C[C@@](C)(OC)[C@@H](O)[C@H](C)O2)[C@H](C)[C@@H](O[C@@H]2O[C@H](C)C[C@H](N(C)C)[C@H]2O)[C@](C)(O)C[C@@H](C)CN(C)[C@H](C)[C@@H](O)[C@]1(C)O
inactive: Potency [1] | Potency [2] | Potency [3] | Potency [4] | Potency [5] | Potency [6] | Potency [7] | Potency [9]

CCCCCCCCCCCCCOC(=O)CCSCCC(=O)OCCCCCCCCCCCCC
inactive: activity change, negative = cytotoxicity [1] -5.28% [at 15.8 µM] | cytotoxicity increase [2] 13.9% [at 15.8 µM] | cytotoxicity [3] 4.63% [at 15.8 µM] | cytotoxicity increase [4] -0.352% [at 15.8 µM] | cytotoxicity increase [5] 12.5% [at 15.8 µM] | activity change, negative = cytotoxic [6] -6.5% [at 15.8 µM] | activity change, negative = cytotoxicity [7] -2.9% [at 15.8 µM] | activity change [9] 17.2% [at 15.8 µM, stronger effect = higher value] | activity change, negative = cytotoxicity [10] -15% [at 15.8 µM]

COc1ccc(-c2cc(=S)ss2)cc1
inactive: Potency [1] | Potency [2] | Potency [3] | Potency [4] | Potency [5] | Potency [6] | Potency [7] | Potency [9] | Potency [10]

CCCCCc1ccco1
inactive: Potency [1] | Potency [2] | Potency [3] | Potency [4] | Potency [5] | Potency [6] | Potency [7] | Potency [9]

CCOC(=O)c1c(N)sc2c1CCN(Cc1ccccc1)C2
active: Potency [7] 19 µM
inactive: Potency [1] | Potency [2] | Potency [3] | Potency [4] | Potency [5] | Potency [6] | Potency [9] | Potency [10]
